Compounds with a hit are over-represented: about 0.24% of the library has one in this group of screens.
NPYLR7 agonist – activates Aedes aegypti NPYLR7 receptor. hit rate 0.15% among 270,000. activation, % at 10 µM. HEK293T NPYLR7/Galpha15, GCaMP6s calcium fluorescence; in the data active = activation above about 40%;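 also: 0% = vehicle and 100% = reference agonist at the receptor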
hcGAS inh – blocks human cGAS activity | inhibition, % at 12.5 µM | Q8N884 | recombinant h-cGAS, ATP depletion, Kinase-Glo luminescence | hit rate 0.081% among 290,000;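 also: 0% = vehicle reaction and 100% = reaction without DNA for no activity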
mcGAS inh – mouse cGAS inhibition by luminescence; Q8C6L5; recombinant cGAS, Kinase-Glo ATP depletion luminescence; inhibition, % at 12.5 µM; hit rate 0.15% among 160,000; AID 1259399;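 also: 0% = negative control wells and 100% = reference inhibitor with no enzyme activity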
Target sequence (Q8C6L5 whole entry, looked up): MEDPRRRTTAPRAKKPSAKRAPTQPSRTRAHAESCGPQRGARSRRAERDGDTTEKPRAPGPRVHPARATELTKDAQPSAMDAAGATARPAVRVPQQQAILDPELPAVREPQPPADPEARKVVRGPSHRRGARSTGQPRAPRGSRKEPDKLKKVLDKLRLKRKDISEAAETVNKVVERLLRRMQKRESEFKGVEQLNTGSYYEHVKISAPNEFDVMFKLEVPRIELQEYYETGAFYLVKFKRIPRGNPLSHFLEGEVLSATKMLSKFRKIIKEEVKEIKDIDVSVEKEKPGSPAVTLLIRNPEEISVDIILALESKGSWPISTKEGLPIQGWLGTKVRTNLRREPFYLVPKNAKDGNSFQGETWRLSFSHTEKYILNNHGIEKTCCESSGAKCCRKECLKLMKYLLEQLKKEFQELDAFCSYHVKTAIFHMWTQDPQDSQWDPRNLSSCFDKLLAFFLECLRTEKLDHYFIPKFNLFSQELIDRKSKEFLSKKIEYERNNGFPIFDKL
Numbers without * were called inactive; . = no result given; ! = not active in a repeat. Rule as the data show it, unless noted: active = inhibition above about 40%; inactive = the rest.

SMILES	NPYLR7 agonist	hcGAS inh	mcGAS inh
O=C(NCc1cccc(C(F)(F)F)c1)c1csc(CSc2nnc(Cc3ccccc3)n2-c2ccccc2)n1	-2	-3	-5
Cc1ccc2c(c1)c1nc3ccccc3nc1n2C(C)C	15	-6	-3
COc1ccc(/C=C2\Oc3c(ccc4c3CN(C3CC3)CO4)C2=O)cc1	3	-4	-8
CC(=O)CC1(O)C(=O)N(CCCOc2ccccc2)c2c(C)cc(C)cc21 (centres undefined)	9	-6	-6
COCC(C)n1cc(C(=O)c2cc(Cl)ccc2O)cc(C#N)c1=O (centres undefined)	33	-3	.
CN(Cc1nc2ccc(Cl)cc2[nH]1)Cc1nc(-c2ccccn2)no1	16	-8	.
O=C(Nn1c(O)c(C=C2C=Nc3ccccc32)sc1=S)c1ccccc1[N+](=O)[O-]	12	-5	-5
CC(C)CN1C(=O)C(=Cc2c(N3CCN(CCO)CC3)nc3ccccn3c2=O)SC1=S	79*	-4	-5
O=C(NCCN1CCCC1)C1(c2ccc(F)cc2)CCOCC1	1	-16	.
CNC[C@H](O)c1ccc(O)c(O)c1	83*	-2	-3
CCC1CN(C(=O)c2cc(C(C)C)on2)CCC(=O)N1Cc1ccccc1 (centres undefined)	62*	-3	.
CCN1C(=O)/C(=C/c2ccc(N(C)C)cc2)SC1=S	-4	-1	-3
Cc1cc(C)c(C)c(OCCCNC(=O)N2CCN(S(=O)(=O)c3ccccc3[N+](=O)[O-])CC2)c1	17	-7	-5
N#CCSc1sc2c(O)cc(=O)[nH]c2c1C#N	2	2	60*
CCN1C(=Cc2cc(C)[n+](CCO)c(C)c2)Sc2ccccc21	46	2	-1
COC(=O)c1sc(N)c(C(=O)OC)c1Cn1cc(C(F)(F)F)cc(Cl)c1=O	-5	54*	-2
Cc1ccc(N=Cc2nc(-c3ccccc3Br)oc2O)cc1	-3	-5	.
CC(C)c1nccc(CN2CCN(CCN3CCOCC3)CC2)n1	.	-5	-6
Cc1ccc(Cl)cc1NC(=O)Cn1c2ccccc2c(=O)c2ccccc21	-1	1	.
O=c1c(O)c(-c2cc(O)c(O)c(O)c2)oc2cc(O)cc(O)c12	-3	71*	82*
O=C(CNCc1ccccc1)N1CC(=O)N(c2cccc(Cl)c2)C1	46*	4	2
OC1(c2ccc(Br)cc2)C[N+](CCc2ccccc2)=C2SCCCN21 (centres undefined)	10	-6	-4
CN(CCNC(=O)c1nc2ccccc2[nH]1)S(C)(=O)=O	1	-4	-15
O=c1oc2cc(O)ccc2cc1-c1nc2ccccc2o1	216*	5	.
CC(C)c1cnc(SC2CCN(C3CC3)C2=O)n1C(C)C (centres undefined)	5	-6	.
SMILES	NPYLR7 agonist	hcGAS inh	mcGAS inh
N#CC(=CC1C(=O)N(c2c(Cl)cccc2Cl)c2ccccc21)C(N)=NCc1ccccc1 (centres undefined)	-11	-4	.
COc1ccc2c(c1)-c1sc(C(=O)NCCCOC(C)C)cc1CC2	2	-13	-8
CN(Cc1cccc(O)c1)C(=O)C1CCCCC1C(F)(F)F (centres undefined)	5	0	.
Cc1ccccc1-c1noc(CN2[C@@H]3CC[C@H]2CC(O)C3)n1 (some centres undefined)	.	-1	-7
COc1ccc(N=Nc2c(C)[nH]n(-c3ccc([N+](=O)[O-])cc3)c2=O)c([N+](=O)[O-])c1	-3	-4	-6
C=CCOc1ccc(C=C(C#N)C(=O)c2ccc(OC)cc2)cc1	2	2	58*
Clc1ccc(COc2c(Cl)cc(Cl)cc2/C=N\n2cnnc2)cc1	-3	0	.
Cc1csc(CN(CC2CCCO2)C(=O)C2CC3C=CC2C3)n1 (centres undefined)	4	-12	.
Cc1cc(O)c(C=O)c(O)c1C(=O)O	-12	56*	.
O=C(Sc1cccc2cccnc12)c1ccccc1Cl	-7	60*	44*
CC(Sc1nnc(Nc2ccccc2)s1)C(=O)NCc1ccco1 (centres undefined)	7	-3	.
CCCCc1ccc(C(=O)N2CCSC2c2cccc(Cl)c2)cc1 (centres undefined)	24	-8	-5
Cc1ccc(Nc2nc(Nc3cccc(F)c3)nc3nccnc23)c(C)c1	52*	-6	.
COc1cccc2c1C(=O)c1c(O)c3c(c(O)c1C2=O)C[C@@](O)(C(=O)CO)C[C@@H]3O[C@H]1C[C@H](N)[C@H](O)[C@H](C)O1	-13	58*	.
Cc1cc(C)nc(CCNC(=O)Cn2nnnc2CN2CCCCCC2)n1	21	0	.
CN1C(=O)CC(C(=O)Nc2ccccc2F)SC1=Nc1cccc(C(F)(F)F)c1 (centres undefined)	0	-1	.
COc1ccc(CCN2COc3ccc4c(c3C2)O/C(=C\c2ccncc2)C4=O)cc1OC	55*	-2	11
CCCc1[nH]n(-c2ccc(Cl)cc2)c(=O)c1/C=C1\NC(=O)N(Cc2ccc(C)cc2)C1=O	45*	-3	-8
CCOc1cc(/C=C2/C(=N)N3C=CSC3=NC2=O)cc(Br)c1OC(=O)c1ccco1	-1	-1	5
O=C(CNC(=O)c1ccc(F)c(F)c1)Nc1ccnc2ccnn12	10	-5	.
CC(C)(C)NN=Cc1cc(Br)c(O)c(Br)c1	4	7	75*
CCOc1ccccc1C(=O)NCCn1c(C)cc2ccccc21	-1	-8	.
O=C(CN1CCCCCC1)NCCn1nnc2ccccc21	8	2	.
Cc1ccnc(SCc2cc(=O)c(OC(=O)Cc3ccc(Cl)cc3)co2)n1	-13	-2	33
CCn1nnc2c(NCC(C)O)ncnc21 (centres undefined)	16	-6	.
SMILES	NPYLR7 agonist	hcGAS inh	mcGAS inh
COc1ccc(NCc2ccc(OC)c(Br)c2)cn1	86*	-13	-9
CSc1ccc(C2CC(c3ccc(Cl)cc3)=Nc3ncnn32)cc1 (centres undefined)	92*	-11	.
Cc1ccccc1C1CCCN1C(=O)C(C)(C)NC(=O)c1cccs1 (centres undefined)	-3	50*	.
Cc1sc2ncnc(N/N=C\c3ccccc3O)c2c1C	6	-8	.
COc1ccc(-c2coc3cc(O)ccc3c2=O)c(O)c1O	.	51*	68*
O=C(O)CN1C(=O)C(=NN2C(=O)CSC2=S)c2ccccc21	-3	43*	.
C=CCOc1ccc(C=C2COc3ccccc3C2=O)cc1OC	3	-3	46*
Cc1ccc(Cl)c(OC2CC3CCC(C2)N3C(=O)c2ccc(CSCc3cccs3)cc2)c1 (centres undefined)	2	-6	-7
COc1ccc(NC(=O)CCC(=O)N2CCc3ccccc3C2)cn1	-4	-4	-4
Cc1c(Cc2ccccc2)c(=O)n2c([nH]c3ccccc32)c1C#N	4	-2	.
N#C/C(=C/c1ccc(N2CCCCC2)cc1F)c1ccc(C(=O)O)cc1	-1	0	-5
CCN=c1cc2oc3cc(NCC)c(C)cc3c(-c3ccccc3C(=O)OCC)c-2cc1C	159*	-29	-20

Screening data deposited in PubChem BioAssay by Fisher Drug Discovery Resource Center.
